Experimental data from ChEMBL document CHEMBL1961873, “Compounds: GSK PKIS; Assays: Nanosyn kinase panel” (2012).

Columns and labels:
[1] = target: Mitogen-activated protein kinase 3 (Homo sapiens) (UniProt P27361); details: at 1 µM;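 further: values are mean percent inhibition of MAPK3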
[2] = target: SRSF protein kinase 3 (Homo sapiens) (UniProt Q9UPE1); details: at 0.1 µM
[3] = target: SRSF protein kinase 3 (Homo sapiens) (UniProt Q9UPE1); details: at 1 µM
[4] = target: Mitogen-activated protein kinase 14 (Homo sapiens) (UniProt Q16539); details: at 0.1 µM
Sequence of Mitogen-activated protein kinase 14 (Homo sapiens) (Q16539 whole entry): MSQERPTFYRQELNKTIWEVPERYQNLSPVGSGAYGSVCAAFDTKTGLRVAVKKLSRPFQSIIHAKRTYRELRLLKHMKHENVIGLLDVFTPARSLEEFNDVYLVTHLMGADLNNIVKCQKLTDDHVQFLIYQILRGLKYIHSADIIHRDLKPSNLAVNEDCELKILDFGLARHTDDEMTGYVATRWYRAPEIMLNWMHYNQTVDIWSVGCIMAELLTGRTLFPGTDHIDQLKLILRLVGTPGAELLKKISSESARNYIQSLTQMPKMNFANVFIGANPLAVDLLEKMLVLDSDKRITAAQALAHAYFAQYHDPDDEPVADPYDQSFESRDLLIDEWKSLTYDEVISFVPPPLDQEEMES

[5] = target: Mitogen-activated protein kinase 14 (Homo sapiens) (UniProt Q16539); details: at 1 µM
[6] = target: Mitogen-activated protein kinase 11 (Homo sapiens) (UniProt Q15759); details: at 0.1 µM
Sequence of Mitogen-activated protein kinase 11 (Homo sapiens) (Q15759 whole entry): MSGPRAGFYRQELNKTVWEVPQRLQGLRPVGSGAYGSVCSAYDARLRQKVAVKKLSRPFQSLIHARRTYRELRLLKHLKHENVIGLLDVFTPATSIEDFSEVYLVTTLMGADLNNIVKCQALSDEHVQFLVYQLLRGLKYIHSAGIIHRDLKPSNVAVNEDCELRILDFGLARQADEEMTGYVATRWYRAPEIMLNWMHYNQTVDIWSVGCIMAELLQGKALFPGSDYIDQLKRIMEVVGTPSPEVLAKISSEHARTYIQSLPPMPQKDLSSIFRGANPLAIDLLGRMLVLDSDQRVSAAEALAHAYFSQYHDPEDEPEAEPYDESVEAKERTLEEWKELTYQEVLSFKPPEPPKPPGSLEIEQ

[7] = target: Mitogen-activated protein kinase 11 (Homo sapiens) (UniProt Q15759); details: at 1 µM
[8] = target: T1, Mitogen-activated protein kinase 13 (Homo sapiens) (UniProt O15264); details: at 0.1 µM
T1 sequence (whole entry): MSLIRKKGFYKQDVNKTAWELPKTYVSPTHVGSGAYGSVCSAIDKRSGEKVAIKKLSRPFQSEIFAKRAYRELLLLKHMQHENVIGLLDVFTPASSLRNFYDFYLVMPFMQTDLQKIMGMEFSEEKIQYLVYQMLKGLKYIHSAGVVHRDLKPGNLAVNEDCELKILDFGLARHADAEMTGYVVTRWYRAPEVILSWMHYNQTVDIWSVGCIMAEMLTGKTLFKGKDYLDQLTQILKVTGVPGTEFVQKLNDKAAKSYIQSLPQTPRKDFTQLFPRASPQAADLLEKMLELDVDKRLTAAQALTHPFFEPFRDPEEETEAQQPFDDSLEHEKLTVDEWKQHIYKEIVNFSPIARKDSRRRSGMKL

[9] = target: T1, Mitogen-activated protein kinase 13 (Homo sapiens); details: at 1 µM
[10] = target: T2, Mitogen-activated protein kinase 12 (Homo sapiens) (UniProt P53778); details: at 0.1 µM
T2 sequence (whole entry): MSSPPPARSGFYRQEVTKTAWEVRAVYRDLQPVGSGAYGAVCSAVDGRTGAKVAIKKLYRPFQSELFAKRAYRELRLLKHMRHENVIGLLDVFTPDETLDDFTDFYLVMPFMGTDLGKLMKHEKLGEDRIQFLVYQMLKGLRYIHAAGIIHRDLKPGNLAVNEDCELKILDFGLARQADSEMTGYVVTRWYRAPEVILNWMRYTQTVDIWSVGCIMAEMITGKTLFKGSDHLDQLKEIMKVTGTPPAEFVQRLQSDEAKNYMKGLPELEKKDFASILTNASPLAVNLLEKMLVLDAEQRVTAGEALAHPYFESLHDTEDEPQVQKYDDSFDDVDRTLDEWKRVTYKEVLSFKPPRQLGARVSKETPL

[11] = target: T2, Mitogen-activated protein kinase 12 (Homo sapiens); details: at 1 µM
[12] = target: SRSF protein kinase 1 (Homo sapiens) (UniProt Q96SB4); details: at 0.1 µM
Sequence of SRSF protein kinase 1 (Homo sapiens) (Q96SB4 whole entry, canonical isoform): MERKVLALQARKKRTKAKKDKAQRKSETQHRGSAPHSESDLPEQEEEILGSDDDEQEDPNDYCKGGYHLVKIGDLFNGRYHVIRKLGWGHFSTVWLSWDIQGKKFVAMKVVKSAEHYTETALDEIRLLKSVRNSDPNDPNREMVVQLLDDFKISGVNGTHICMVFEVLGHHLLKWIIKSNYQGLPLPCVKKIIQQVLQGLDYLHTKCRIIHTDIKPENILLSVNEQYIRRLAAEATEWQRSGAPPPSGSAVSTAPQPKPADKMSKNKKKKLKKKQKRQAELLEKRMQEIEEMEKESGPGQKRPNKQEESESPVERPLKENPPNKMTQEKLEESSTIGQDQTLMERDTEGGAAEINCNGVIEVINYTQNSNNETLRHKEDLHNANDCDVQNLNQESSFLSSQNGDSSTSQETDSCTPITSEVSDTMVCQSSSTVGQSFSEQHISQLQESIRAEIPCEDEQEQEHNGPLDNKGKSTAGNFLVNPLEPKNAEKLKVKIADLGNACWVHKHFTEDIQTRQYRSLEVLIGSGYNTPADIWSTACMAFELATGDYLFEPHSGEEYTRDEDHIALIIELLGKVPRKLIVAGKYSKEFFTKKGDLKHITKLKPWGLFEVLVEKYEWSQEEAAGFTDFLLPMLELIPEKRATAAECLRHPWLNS

[13] = target: SRSF protein kinase 1 (Homo sapiens) (UniProt Q96SB4); details: at 1 µM
[14] = target: Phosphatidylinositol 4,5-bisphosphate 3-kinase catalytic subunit alpha isoform (Homo sapiens) (UniProt P42336); details: at 0.1 µM
Sequence of Phosphatidylinositol 4,5-bisphosphate 3-kinase catalytic subunit alpha isoform (Homo sapiens) (P42336 whole entry, canonical isoform): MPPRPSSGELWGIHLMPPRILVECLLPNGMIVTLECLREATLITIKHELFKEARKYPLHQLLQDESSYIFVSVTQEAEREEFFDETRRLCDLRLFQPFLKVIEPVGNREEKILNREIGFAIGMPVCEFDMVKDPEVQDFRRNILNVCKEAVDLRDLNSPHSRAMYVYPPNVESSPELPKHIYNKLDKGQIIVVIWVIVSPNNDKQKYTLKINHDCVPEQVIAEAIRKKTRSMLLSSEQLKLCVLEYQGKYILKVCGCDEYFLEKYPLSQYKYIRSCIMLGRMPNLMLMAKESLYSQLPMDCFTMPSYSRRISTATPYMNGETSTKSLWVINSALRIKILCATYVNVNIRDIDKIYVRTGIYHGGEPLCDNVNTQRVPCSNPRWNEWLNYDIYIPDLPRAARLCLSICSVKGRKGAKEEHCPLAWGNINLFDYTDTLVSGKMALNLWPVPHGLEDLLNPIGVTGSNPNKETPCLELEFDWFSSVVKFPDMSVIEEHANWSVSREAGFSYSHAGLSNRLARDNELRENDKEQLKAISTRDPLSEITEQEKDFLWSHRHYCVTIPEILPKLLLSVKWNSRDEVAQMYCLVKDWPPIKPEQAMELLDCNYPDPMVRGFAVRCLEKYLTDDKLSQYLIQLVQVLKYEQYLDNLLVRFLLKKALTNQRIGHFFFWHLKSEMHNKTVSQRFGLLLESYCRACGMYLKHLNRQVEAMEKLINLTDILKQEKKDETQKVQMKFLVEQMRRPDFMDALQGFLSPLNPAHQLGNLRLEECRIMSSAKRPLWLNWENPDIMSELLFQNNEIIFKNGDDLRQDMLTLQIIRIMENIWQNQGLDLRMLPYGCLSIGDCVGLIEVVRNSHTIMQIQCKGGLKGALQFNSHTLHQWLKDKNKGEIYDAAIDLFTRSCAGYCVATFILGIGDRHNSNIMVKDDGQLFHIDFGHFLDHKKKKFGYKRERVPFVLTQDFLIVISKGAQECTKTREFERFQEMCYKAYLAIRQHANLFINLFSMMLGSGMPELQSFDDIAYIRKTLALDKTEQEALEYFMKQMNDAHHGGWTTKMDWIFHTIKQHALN

[15] = target: Phosphatidylinositol 4,5-bisphosphate 3-kinase catalytic subunit alpha isoform (Homo sapiens) (UniProt P42336); details: at 1 µM
[16] = target: T3, Phosphatidylinositol 4,5-bisphosphate 3-kinase catalytic subunit delta isoform (Homo sapiens) (UniProt O00329); details: at 0.1 µM
T3 sequence (whole entry): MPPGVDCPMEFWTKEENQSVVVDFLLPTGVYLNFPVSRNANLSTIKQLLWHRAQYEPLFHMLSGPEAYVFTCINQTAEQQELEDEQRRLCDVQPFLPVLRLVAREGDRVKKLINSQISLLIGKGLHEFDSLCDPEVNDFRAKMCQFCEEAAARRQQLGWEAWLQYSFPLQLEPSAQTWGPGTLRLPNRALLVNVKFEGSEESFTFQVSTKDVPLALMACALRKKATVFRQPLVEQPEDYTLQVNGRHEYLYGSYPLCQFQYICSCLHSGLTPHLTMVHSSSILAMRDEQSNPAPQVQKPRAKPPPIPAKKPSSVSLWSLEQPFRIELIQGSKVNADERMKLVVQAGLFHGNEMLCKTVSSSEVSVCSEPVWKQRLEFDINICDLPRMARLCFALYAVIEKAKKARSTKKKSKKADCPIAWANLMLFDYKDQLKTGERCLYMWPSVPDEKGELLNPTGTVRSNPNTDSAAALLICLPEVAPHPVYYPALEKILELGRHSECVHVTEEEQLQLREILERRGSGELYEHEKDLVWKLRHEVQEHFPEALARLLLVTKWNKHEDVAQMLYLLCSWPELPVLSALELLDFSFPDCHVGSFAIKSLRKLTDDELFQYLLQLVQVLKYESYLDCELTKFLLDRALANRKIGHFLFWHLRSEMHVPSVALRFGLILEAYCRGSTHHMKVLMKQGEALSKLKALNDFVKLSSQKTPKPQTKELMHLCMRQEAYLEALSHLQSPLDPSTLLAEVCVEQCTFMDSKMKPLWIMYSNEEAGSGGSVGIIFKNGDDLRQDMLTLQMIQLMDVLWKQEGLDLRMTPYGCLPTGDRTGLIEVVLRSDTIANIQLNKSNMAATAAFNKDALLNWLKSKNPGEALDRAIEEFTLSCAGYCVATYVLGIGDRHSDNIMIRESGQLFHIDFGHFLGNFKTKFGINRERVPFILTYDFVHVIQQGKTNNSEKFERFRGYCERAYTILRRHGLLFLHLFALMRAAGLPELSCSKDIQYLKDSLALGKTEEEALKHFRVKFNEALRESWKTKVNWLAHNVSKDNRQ

[17] = target: T3, Phosphatidylinositol 4,5-bisphosphate 3-kinase catalytic subunit delta isoform (Homo sapiens); details: at 1 µM
[18] = target: Phosphatidylinositol 4-kinase beta (Homo sapiens) (UniProt Q9UBF8); details: at 0.1 µM
Sequence of Phosphatidylinositol 4-kinase beta (Homo sapiens) (Q9UBF8 2-816 limits assumed): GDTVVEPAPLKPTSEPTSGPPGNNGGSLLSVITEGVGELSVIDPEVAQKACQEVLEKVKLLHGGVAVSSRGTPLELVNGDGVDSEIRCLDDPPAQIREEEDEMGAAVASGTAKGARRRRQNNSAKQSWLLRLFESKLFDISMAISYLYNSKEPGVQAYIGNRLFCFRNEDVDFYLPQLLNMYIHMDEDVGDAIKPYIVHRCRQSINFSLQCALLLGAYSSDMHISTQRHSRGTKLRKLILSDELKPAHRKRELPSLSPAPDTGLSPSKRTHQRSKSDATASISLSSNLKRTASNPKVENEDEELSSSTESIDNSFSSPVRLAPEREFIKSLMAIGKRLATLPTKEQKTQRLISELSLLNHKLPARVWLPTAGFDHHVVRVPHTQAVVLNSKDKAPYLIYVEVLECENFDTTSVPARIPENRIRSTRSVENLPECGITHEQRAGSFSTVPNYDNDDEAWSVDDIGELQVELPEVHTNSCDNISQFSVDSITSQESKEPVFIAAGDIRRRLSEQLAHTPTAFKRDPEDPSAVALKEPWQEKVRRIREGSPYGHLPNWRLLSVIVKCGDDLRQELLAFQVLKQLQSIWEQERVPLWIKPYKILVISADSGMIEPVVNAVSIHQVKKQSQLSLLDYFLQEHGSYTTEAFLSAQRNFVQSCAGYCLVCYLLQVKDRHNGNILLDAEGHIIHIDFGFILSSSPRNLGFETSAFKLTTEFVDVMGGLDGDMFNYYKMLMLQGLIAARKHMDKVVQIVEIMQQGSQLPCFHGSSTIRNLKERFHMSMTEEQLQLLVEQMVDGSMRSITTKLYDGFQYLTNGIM

[19] = target: Phosphatidylinositol 4-kinase beta (Homo sapiens) (UniProt Q9UBF8); details: at 1 µM
[20] = target: Sphingosine kinase 1 (Homo sapiens) (UniProt Q9NYA1); details: at 0.1 µM;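 further: mean percent inhibition of SPHK1 activity, measured within the GSK PKIS screening panel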
Sequence of Sphingosine kinase 1 (Homo sapiens) (Q9NYA1 whole entry): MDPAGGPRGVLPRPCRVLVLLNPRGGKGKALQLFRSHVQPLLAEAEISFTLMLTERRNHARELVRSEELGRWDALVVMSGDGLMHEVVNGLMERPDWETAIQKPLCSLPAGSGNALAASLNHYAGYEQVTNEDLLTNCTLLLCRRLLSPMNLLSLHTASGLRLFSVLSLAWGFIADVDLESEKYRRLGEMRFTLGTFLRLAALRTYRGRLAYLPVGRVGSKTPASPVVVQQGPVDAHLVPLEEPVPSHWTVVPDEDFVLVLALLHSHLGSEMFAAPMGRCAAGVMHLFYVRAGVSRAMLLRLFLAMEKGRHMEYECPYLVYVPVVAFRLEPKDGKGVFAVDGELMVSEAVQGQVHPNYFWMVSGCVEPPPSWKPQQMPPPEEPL

Sequence of SRSF protein kinase 3 (Homo sapiens) (Q9UPE1 whole entry): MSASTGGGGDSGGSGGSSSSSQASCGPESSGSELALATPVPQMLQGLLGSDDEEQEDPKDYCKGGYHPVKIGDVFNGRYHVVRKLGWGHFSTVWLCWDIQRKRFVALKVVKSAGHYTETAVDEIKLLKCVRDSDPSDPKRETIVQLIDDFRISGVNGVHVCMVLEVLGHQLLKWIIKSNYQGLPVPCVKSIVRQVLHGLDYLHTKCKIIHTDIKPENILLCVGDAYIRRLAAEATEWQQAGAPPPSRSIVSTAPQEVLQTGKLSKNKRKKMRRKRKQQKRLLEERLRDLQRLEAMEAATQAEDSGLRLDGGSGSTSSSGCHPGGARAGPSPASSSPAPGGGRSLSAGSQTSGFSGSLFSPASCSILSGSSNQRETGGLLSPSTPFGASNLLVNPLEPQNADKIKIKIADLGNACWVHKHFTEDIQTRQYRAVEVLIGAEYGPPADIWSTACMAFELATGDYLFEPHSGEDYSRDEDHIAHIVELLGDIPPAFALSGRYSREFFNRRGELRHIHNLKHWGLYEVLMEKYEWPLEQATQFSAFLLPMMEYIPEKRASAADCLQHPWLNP
Sequence of Mitogen-activated protein kinase 3 (Homo sapiens) (P27361 whole entry): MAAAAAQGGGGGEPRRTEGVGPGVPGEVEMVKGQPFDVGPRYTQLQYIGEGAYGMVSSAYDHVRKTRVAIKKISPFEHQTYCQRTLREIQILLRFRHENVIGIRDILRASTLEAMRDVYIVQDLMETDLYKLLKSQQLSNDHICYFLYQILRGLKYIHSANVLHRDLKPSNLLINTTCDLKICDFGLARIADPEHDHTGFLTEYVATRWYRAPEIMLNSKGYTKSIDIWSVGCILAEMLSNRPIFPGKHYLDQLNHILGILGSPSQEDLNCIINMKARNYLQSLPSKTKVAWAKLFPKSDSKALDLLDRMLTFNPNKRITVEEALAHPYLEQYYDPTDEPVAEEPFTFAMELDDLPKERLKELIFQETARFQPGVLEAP

SMILES | inhibition [1] | inhibition [2] | inhibition [3] | inhibition [4] | inhibition [5] | inhibition [6] | inhibition [7] | inhibition [8] | inhibition [9] | inhibition [10] | inhibition [11] | inhibition [12] | inhibition [13] | inhibition [14] | inhibition [15] | inhibition [16] | inhibition [17] | inhibition [18] | inhibition [19] | inhibition [20]
CCN1CCC(CC(=O)Nc2n[nH]c3nnc(-c4cccc(F)c4F)cc23)CC1 | 2.9% | -0.22% | 0.53% | 1.3% | 1.76% | 2.75% | 4.66% | 1.08% | 0.01% | 1.4% | 1.97% | -2.57% | -3.98% | 3.38% | 2.58% | 2.16% | 1.94% | 2.58% | -1.91% | 0.09%
COc1ccc2[nH]c3c4[nH]c5ccc(OC)cc5c4c4c(c3c2c1)C(=O)NC4=O | 6.91% | 1.23% | 18.3% | 4.65% | 10.8% | 3.15% | 7.66% | 0.8% | 2.74% | 4.16% | 1.03% | -1% | 6.5% | 6.77% | 14.6% | 4.48% | 10.1% | -1.55% | -0.12% | -3.65%
COC(=O)Nc1nc2ccc(Oc3ccc(NC(=O)Nc4cccc(Cl)c4)cc3)cc2[nH]1 | -0.19% | -1.41% | 1.25% | 7.99% | 12% | 3.94% | 8.82% | 0.49% | -0.38% | 0.03% | 0.02% | -2.58% | -2.98% | -0.11% | 4.1% | -0.7% | 3.93% | 3.19% | -4.1% | 1.12%
O=C(Nc1n[nH]c2cc(-c3ccc(F)cc3)ccc12)C1CC1 | 0.11% | -0.27% | 0.1% | 3.02% | 7.71% | 3.42% | 7.25% | 2.38% | 4.36% | 2.05% | 2.53% | -1.78% | -2.19% | 5.93% | 9.6% | 7.39% | 10.8% | 3.38% | -2.55% | 2.17%
O=S(=O)(CCNCc1ccc(-c2ccc3ncnc(Nc4ccc(OCc5cccc(F)c5)c(Cl)c4)c3c2)o1)c1ccccc1 | 6% | -1.7% | 3.71% | 16.1% | 14% | 6.03% | 6.99% | 6.05% | 5.53% | 3.55% | 5.41% | -1.17% | -1.46% | 5.28% | 5.59% | 0.47% | 6.33% | -6.34% | -9.91% | 1.07%
Nc1ncc(-c2cccc(S(N)(=O)=O)c2)c2scc(-c3ccc(F)c(Cl)c3)c12 | 5.48% | -1.03% | 0.1% | 13.9% | 55.9% | 21.8% | 62.3% | 3.01% | 1.94% | 2.88% | 3.12% | -2.06% | -3.1% | 4.44% | 8.82% | 1.02% | 3.18% | 7.12% | 1.6% | -0.6%
CCc1nn2ncccc2c1-c1ccnc(NC2CC2)n1 | 4.9% | -0.73% | -0.47% | 4.19% | 7.08% | 5.64% | 7.82% | 3.24% | 3.22% | 2.35% | 3.05% | -1.37% | -0.37% | 1.28% | 1.26% | 0.07% | 0.87% | 5.11% | 8.09% | -2.72%
COc1ccc(CNC(=O)c2ccc(-c3cc(-c4nnc(C)o4)ccc3C)cc2)cc1 | 1.53% | 2.42% | 6.02% | 19.4% | 66.6% | 10.1% | 46.3% | 1.25% | 2.3% | 0.94% | 2.59% | 2.79% | 9.14% | 0.29% | -1.87% | -0.28% | -2.1% | 3.82% | 0.88% | 1.51%
Cc1ccc2c(-c3ccnc(Nc4ccccc4)n3)c(-c3ccc(F)cc3)nn2n1 | 14.5% | 1.07% | 1.53% | 71% | 88.5% | 34.1% | 73.3% | -0.61% | 5.7% | 0.48% | 2.32% | -1.57% | -2.42% | 2.88% | 0.97% | 2.44% | 4.54% | 2.52% | 1.56% | 0%
CCn1cc(-c2ccnc3[nH]ccc23)c(-c2cccc(NC(=O)Nc3ccc(OCc4ccccc4)cc3)c2)n1 | 0.79% | -1.98% | -1.89% | 0.81% | 1.53% | 5.07% | 3.29% | -0.53% | -2.06% | -1.09% | -0.76% | -3.33% | -4.16% | -0.66% | 0.08% | -0.3% | 1.17% | 2.47% | -1.05% | -0.21%
Nc1nc(-c2cccc(Cl)c2)c(-c2ccc3ncccc3n2)s1 | 2.62% | -1.86% | 0.63% | 8.73% | 50% | 5.89% | 19.1% | 3.72% | 5.27% | 8.76% | 3.06% | 0.23% | 2.87% | 4.68% | 8.41% | 2.57% | 6.4% | 0.45% | -3.79% | -1.31%
CC(C)(CO)CNC(=O)c1ccc2c(c1)/C(=N/Nc1ccc(S(N)(=O)=O)cc1)C(=O)N2 | 16.6% | -0.87% | -1.79% | 2.1% | 1.84% | 2.96% | 9.13% | -0.56% | 0.83% | -0.2% | 0.79% | -1.95% | -1.91% | -2.03% | -1.12% | -0.73% | 2.18% | -1.03% | -0.32% | 0.09%
Fc1cccc(COc2ccc(Nc3ncnc4sc(-c5ccco5)cc34)cc2Cl)c1 | 4.3% | -0.82% | 1.38% | 7.31% | 6.29% | 4.57% | 6.75% | 4.02% | 3.46% | 3.22% | 4.18% | -1.79% | -2.01% | 6.18% | 17.2% | 2.28% | 12.4% | -1.28% | 0.68% | 0%
